We go through 53 compounds from PubChem BioAssay AID2546 (National Center for Advancing Translational Sciences (NCATS), 2010).

Each structure is given as a SMILES string. The whole screen tested about 310,000 compounds, of which about 11,000 (3.5%) were called active. Another 8% or so got no clear call; they are omitted. For the sample, actives were picked, then their nearest neighbours and some compounds at random. Values without a mark were called inactive. Calls follow the shape of the dose curve; as a rule, active = well fitted inhibition curve with a large enough effect; inconclusive = small, poorly fitted or top-dose-only effect, or effect the other way; inactive = flat fitted curve, though single readings scatter.
% is scaled to controls: 0 for no effect and ±100 for the full control effect; potency is read from the fitted curve at half-maximal effect.

The test is described as follows: VP16 counterscreen qHTS for inhibitors of ROR gamma transcriptional activity.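 Also: Gal4-VP16 expression switched on by copper sulfate through the metallothionein promoter; nearly all actives have a fitted effect of over 50% in size.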 The following applies: Drosophila S2 Gal4-VP16 UAS-luciferase, luminescence, 20 h; series mostly up to 53.6 µM; activity, negative = inhibition: at the top concentration.
Take `O=C(CSc1ncn[nH]1)Nc1nc(-c2cccc([N+](=O)[O-])c2)cs1`: the Potency was 17.8 µM (active).

For `COc1ccc(-n2ncc3c2CC(C)(C)CC3NC(=O)CCc2c(C)noc2C)cc1` (stereo not drawn), the “activity, negative = inhibition” value was -3.92%.

Consider `Cc1[nH]c2ccccc2c1C(=O)CN1CC(C)CC(C)C1` (stereo not drawn), for which the “activity, negative = inhibition” value was 0.792%.

As for `O=C(c1ccc(OC2CCN(C/C=C/c3ccc(F)cc3)CC2)cc1)N1CCCCC1`, the “activity, negative = inhibition” value was 7.64%.

For `CCNC(=O)CCc1nc(-c2ccc(C(C)(C)C)cc2)no1`, the Potency was 2.51 µM (active).

With `Oc1ccccc1CN1CCN(C(c2ccccc2)c2ccccc2)CC1`, the “activity, negative = inhibition” value was 15.7%.

`Cc1ccnc(-n2sc3ccccc3c2=O)n1`: the Potency is 11.2 µM (active).

Regarding `Cc1ccc(S(=O)(=O)NNC(=O)/C=C/c2cccc(F)c2)cc1`, the “activity, negative = inhibition” value is -0.326%.

In the case of `COc1ccc(CNC(=O)C(C)NCc2ccccc2Cl)cc1` (stereo not drawn), the “activity, negative = inhibition” value is 5.57%.

Take `Cc1ccc(C(=O)c2coc3ccc(O)c(CN(C)C)c23)cc1`: the “activity, negative = inhibition” value was -13.4%.

For `CCCOc1ccccc1C1CC(=O)Nc2cc3c(cc21)OCO3` (stereo not drawn), the Potency was 14.1 µM (active).

Take `O=C(NCC1COc2ccccc2O1)C1(c2ccccc2)CCCC1` (stereo not drawn): the “activity, negative = inhibition” value was -20.2%.

With `CCc1ccc(/C=N/NC(=O)c2nnn(-c3nonc3N)c2CN2CCc3ccccc32)cc1`, the “activity, negative = inhibition” value is -19.6%.

In the case of `CN1/C(=C\C(=O)c2cccnc2Cl)C(C)(C)c2ccccc21`, the “activity, negative = inhibition” value was -8.82%.

As for `CN(C)c1ccc(/C=C2\NC(=S)N(Cc3ccccc3)C2=O)cc1`, the Potency is 11.2 µM (active).

On to `CC(C)n1c(-c2ccncc2)n[nH]c1=S`, for which the “activity, negative = inhibition” value was 4.59%.

On to `CC(C)Sc1nnc([C@H](Cc2ccccc2)NC(=O)OC(C)(C)C)o1`, for which the “activity, negative = inhibition” value is 5.57%.

`CC(C)(C)NS(=O)(=O)c1ccc(NC(=O)C2CCCO2)cc1` (stereo not drawn): the “activity, negative = inhibition” value was -3.37%.

On to `CCC(=O)/C(=C(/O)c1ccccc1)c1nc2ccccc2[nH]1`, for which the “activity, negative = inhibition” value is -1.81%.

For `Cc1cc(F)ccc1NC(=S)NCCc1ccccc1`, the Potency is 5.62 µM (active).

Take `CC1CN/C(=C\C(=O)c2ccc(Br)cc2)C(=O)N1` (stereo not drawn): the Potency was 11.2 µM (active).

As to `c1ccc(CSCCc2ccncc2)cc1`, the “activity, negative = inhibition” value was 2.21%.

Regarding `O=C(/C=C/c1ccc(Cl)cc1)NCCCn1ccnc1`, the “activity, negative = inhibition” value was 9.13%.

With `Cc1ccc2nc(SCC(=O)NC3CCCC3)[nH]c2c1`, the “activity, negative = inhibition” value was 4.32%.

In the case of `CCCc1cc(C(=O)N2CCCC(CO)(CCCc3ccccc3)C2)n(C)n1` (stereo not drawn), the “activity, negative = inhibition” value is 3.03%.

As for `CC(C)c1ccc(/C=C/C(=O)NNC(=O)c2cccnc2)cc1`, the “activity, negative = inhibition” value is -4.54%.

Regarding `Cc1ccc(NC(=O)NC(=O)c2ccccc2)cc1F`, the “activity, negative = inhibition” value is -12.3%.

As to `CCN(CC)c1ccc(C(=O)NNC(=O)CCc2nc3ccccc3c(=O)[nH]2)cc1`, the “activity, negative = inhibition” value was 2.44%.

Turning to `CCN(CC(=O)Nc1ccc(Cl)c(S(=O)(=O)N(C)C)c1)Cc1nc2ccccc2c(=O)[nH]1`, the “activity, negative = inhibition” value was 0.788%.

Turning to `O=C(NCc1cccc(Cl)c1)C1CCC(=O)N(C2CC2)C1` (stereo not drawn), the “activity, negative = inhibition” value is -5.17%.

As to `COc1ccccc1N1CCN(S(=O)(=O)CCNC(=O)c2ccc(OC(C)C)cc2)CC1`, the “activity, negative = inhibition” value is -17.5%.

For the compound `O=C(Nc1ccccc1C(=O)NCC1CCCO1)c1ccccc1F` (stereo not drawn), the “activity, negative = inhibition” value is 6.59%.

`CN(C)CCCN(C(=O)c1ccc(S(=O)(=O)N2CCCCCC2)cc1)c1nc2ccc(Br)cc2s1`: the Potency is 17.8 µM (active).

In the case of `Clc1nc(NC2CCCC2)nc(N2CCOCC2)n1`, the “activity, negative = inhibition” value was 2.03%.

For `Cc1cc(C)c2c(NC(=O)C3CC3)nn(C)c2n1`, the “activity, negative = inhibition” value was 1.02%.

Consider `CC(C)=CCCC(C)CN1CCC(n2nccc2NC(=O)c2ccccc2)CC1` (stereo not drawn), for which the “activity, negative = inhibition” value is 2.6%.

For `Cc1cccc(C(=O)NCC(=O)OCC(=O)N2CC3(C)CC2CC(C)(C)C3)c1` (stereo not drawn), the “activity, negative = inhibition” value was -8.87%.

With `COc1ccc(CNC(=O)C(=O)NCC2OCCN2C(=O)c2ccc(OC)cc2)cc1` (stereo not drawn), the “activity, negative = inhibition” value was -5.04%.

As to `COc1ccc(NC(=O)CN2C(=O)COc3ccc(S(=O)(=O)N4CCOCC4)cc32)c(OC)c1`, the “activity, negative = inhibition” value was 5.17%.

As to `O=C(NCCCN1CCCC1=O)C(=O)NCC1OCCN1S(=O)(=O)c1ccc(Br)cc1` (stereo not drawn), the “activity, negative = inhibition” value was 20.7%.

As for `O=c1c2ccccc2nc2n1C(CSCc1ccccc1)CS2` (stereo not drawn), the activity, negative = inhibition is 5.71% [at 0.365 µM].

Take `O=C(N/N=C/c1ccccn1)C12CC3CC(CC(C3)C1)C2`: the Potency is 20 µM (active).

For `Cc1cc(-c2ccc(C)c(S(=O)(=O)NCCCN(Cc3ccccc3)C(C)C)c2)on1`, the “activity, negative = inhibition” value was 13.3%.

As to `CN(C)/C=C1/C(=O)Nc2ccccc21`, the “activity, negative = inhibition” value was 16.7%.

Regarding `O=C(c1cc(-c2ccc(Cl)cc2)on1)N1CCN(c2ccccc2)CC1`, the “activity, negative = inhibition” value was -9.14%.

As to `CC(=O)NCC(=O)N1CCC(n2nccc2NC(=O)CCCc2ccccc2)CC1`, the “activity, negative = inhibition” value is 29%.

`Cc1cccc(NC(=S)NCCN(C2CCCCC2)C2CCCC2)c1`: the “activity, negative = inhibition” value was -73%.

`Cc1cc(C2=NNC(=Nc3ccc(S(=O)(=O)N4CCOCC4)cc3)SC2)c(C)n1CC1CCCO1` (stereo not drawn): the “activity, negative = inhibition” value was 2.49%.

Take `COCCCNC(=O)Cc1ccc(-n2c(C)nc3cccnc32)cc1`: the “activity, negative = inhibition” value was -6.65%.

For the compound `COc1ccc(/C=N/NC(=O)c2ccc3c(c2)OCCO3)c(OC)c1`, the “activity, negative = inhibition” value is 0.751%.

For the compound `COc1ccc(-c2nc(-c3ccccc3)no2)c(OC)c1`, the Potency is 4.47 µM (active).

Turning to `O=C(/C=C/c1ccc2c(c1)OCCO2)c1ccc(O)cc1`, the Potency was 4.47 µM (active).

In the case of `CC(=O)c1cccc(NC(=O)C2COc3ccccc3O2)c1` (stereo not drawn), the “activity, negative = inhibition” value is 28.1%.
